# In PubChem BioAssay (EPA / NIEHS):
# Results filed as inconclusive are left out. Activity calls are given as the source filed them. The calls were made as follows: active = hit-call score of the fitted dose curve at least 0.9, where 1 is the maximum; inconclusive = response in the unintended direction; inactive = score below 0.9.
# Tested on: DIO1 (gene 1733)
# Experiment: CCTE_GLTED_hDIO1: CCTE's human Deiodinase 1 (DIO1) Inhibition Assay, Great Lakes Toxicology and Ecology Division (GLTED) Lab (AID 2283987);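 also: isolated human DIO1 enzyme in a cell-free setup rather than cells; enzyme activity read as free iodide liberated from substrate via Sandell-Kolthoff colorimetry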
# Description: CCTE_GLTED_hDIO1 is a cell-free, single-readout assay designed to test the inhibitory activity of chemicals toward human iodothyronine Deiodinase type 1 (DIO1) enzyme. Enzyme is incubated in presence of test chemical for 3 hours during which uninhibited enzyme liberates free iodide from substrate. Free iodide is measured in a second step using the Sandell-Kolthoff method.CCTE_GLTED_hDIO1 is the assay component measured from the CCTE_GLTED_hDIO1 assay. It is designed to make measurements of enzyme activity, a form of enzyme reporter, as detected with absorbance signals by spectrophotometry.Data from the assay component CCTE_GLTED_hDIO1 was analyzed into 1 assay endpoint. This assay endpoint, CCTE_GLTED_hDIO1, was analyzed in the positive analysis fitting direction relative to DMSO as the negative control and baseline of activity. Using a type of enzyme reporter, loss-of-signal activity can be used to understand changes in the enzymatic activity as they relate to the gene DIO1. Furthermore, this assay endpoint can be referred to as a primary readout, because the performed assay has only produced 1 assay endpoint. To generalize the intended target to other relatable targets, this assay endpoint is annotated to the 'deiodinase' intended target family, where the subfamily is 'deiodinase Type 1'.
# […] assay, developed at Great Lakes Toxicology and Ecology Division (GLTED) within the EPA's Center for Computational Toxicology and Exposure (CCTE), is designed to test the chemicals' ability to inhibit DIO1. Assay is based on iodide release measured by the Sandell-Kolthoff method and is run in 96-well plate format with assay plates run in triplicate (n=3). The method used for the deiodinase assay was largely based on Renko et al. (2012, 2015). These works describe the utilization of the SK reaction to measure deiodinase-liberated iodide in a 96-well-plate format. The SK reaction is based on the reduction of the yellow-colored cerium IV to the non-colored cerium III by arsenic, with the rate of this reaction increased in the presence of iodide in a concentration-dependent manner (Sandell and Kolthoff, 1937). Iodinated test chemicals can interfere as competitive inhibitors, or if the stock chemical has contaminating free-iodide present. Other chemicals, e.g.: nitrite, iron, and thiocyanate can interfere with the Sandell-Kolthoff reaction (see Sandell and Kolthoff, 1937).
row,SMILES,AC50
1,CCCCCCCCCCCC[N+](C)(C)C,83.2 µM (active)
2,CC(C)(C)c1csc(-c2cc3cc(OCc4ccccc4CC(=O)O)ccc3o2)n1,100 µM (active)
3,OC12N=C(c3ccccc3)SC1Cc1cc(Cl)ccc12 (stereo unspecified),21.1 µM (active)
4,CN(C[C@@H](CC[N+]12CCC(C3CCCCC3)(CC1)CC2)c1ccc(Cl)c(Cl)c1)C(=O)c1cc(C(F)(F)F)cc(C(F)(F)F)c1,57.6 µM (active)
5,CC(C)(C)c1cc(/C=C2\SC(N)=NC2=O)cc(C(C)(C)C)c1O,3.01 µM (active)
6,CC(C)(c1cc(Br)c(O)c(Br)c1)c1cc(Br)c(O)c(Br)c1,37.6 µM (active)
7,NCc1cccc(C2CCN(C(=O)c3ccc(C#Cc4ccccc4F)o3)CC2)c1,88.6 µM (active)
8,CCOC(=O)O[C@H](C)OC(=O)c1ccc2c(c1)cc(C(=O)NC1CCN(C(C)C)CC1)n2Cc1cc(-c2ccc(Cl)s2)on1,97.5 µM (active)
9,CCN(CC)C(=O)c1cc(S(=O)(=O)Cc2ccccc2)c(N2CCC(c3ccccc3)CC2)cc1N(CC)CCN(C)C,40 µM (active)
10,CCCCCCCCOC(=O)c1cc(O)c(O)c(O)c1,101 µM (active)
11,O=c1c(-c2ccc(O)cc2)coc2cc(O)cc(O)c12,2.42 µM (active)
